Structures are written as SMILES.

The nature of the assay: basal RPMI8226 viability, no added stimulus, profiling panel, cell-based, calcein-AM fluorescence, 48 h, PK04 Diversity Set (AID 1166).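 Further: cells grown under basal conditions without added stimulus; test concentration not given here.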 Particulars: RPMI8226 myeloma viability, higher = more signal.
As for `CC(=O)NCCCC[C@@H]1NC(=O)[C@@H]2C[C@H](C(=O)NCCCCCNC(=O)CS)[C@H](c3cccc(OCCO)c3)N2C1=O`, the z-score was 0.403.

As to `COc1ccccc1CN1C(=O)c2ccccc2[C@@]2(Cc3ccccc3N(CC(C)C)C2=O)[C@@H]1c1ccc(CO)cc1`, the z-score was -0.0712.

In the case of `CC(CO)N1C(=O)[C@@H]2C3C(=O)OCCC/C=C\[C@H]3OC23C=CCN(C(C)(C)C)C(=O)[C@@H]13` (stereo partly drawn), the z-score was 0.995.

With `CC1(C)[C@@H]2CC(C(O)C3C=CC4C(=O)N(Cc5ccccc5)C(=O)C4N3n3cnnc3)=C[C@H]1C2` (stereo partly drawn), the z-score is 0.346.

In the case of `O=C1C[C@@](C(=O)NC2CC2)(c2ccc([N+](=O)[O-])cc2)[C@@H](c2ccc(CO)cc2I)N1C1CCCCC1`, the z-score is -1.17.

Take `NC(=O)NCC#Cc1ccc2c(c1)[C@]1(C(=O)N2)[C@H](C(=O)Nc2nc3ccccc3s2)[C@H]2C(=O)O[C@H](c3ccccc3)[C@H](c3ccccc3)N2[C@@H]1c1ccccc1OCCO`: the z-score is -1.12.

Turning to `O=C1c2ccccc2[C@](Cc2ccccc2I)(C(=O)NCC(F)(F)F)[C@H](c2ccc(CO)cc2)N1Cc1ccccc1Cl`, the z-score was -1.55.

Take `CCC[C@@H]1C[C@@]1(CCC)[C@@H](NS(=O)(=O)c1cccc2cccnc12)c1ccc(Cl)cc1`: the z-score was -0.99.

For the molecule `CCCC[C@@H]1C[C@H]1[C@@H](NC(=O)c1ccco1)c1ccc(-c2ccccc2)cc1`, the z-score was -1.03.

On to `Cc1ccc(S[C@]2(C(=O)NCCCN(C)C)CC(=O)N(Cc3cc(C(F)(F)F)cc(C(F)(F)F)c3)[C@@H]2c2ccc(CO)cc2)cc1`, for which the z-score was 0.51.

In the case of `C=C[C@@H](COC(=O)OC(C)(C)C)N(Cc1ccc(OC)cc1)S(=O)(=O)c1ccc(Br)cc1`, the z-score was -1.36.

With `COCCOC(=O)N1C(=O)[C@@]2(c3cc(C#CCC(C(=O)OC)C(=O)OC)ccc31)[C@H](C(=O)N1CCN(c3ncccn3)CC1)[C@H]1C(=O)O[C@H](c3ccccc3)[C@H](c3ccccc3)N1[C@@H]2c1ccccc1OCCO`, the z-score is 0.297.

Turning to `CN1C(=O)C2C=CC(C(O)c3ccccc3)N(N(c3ccccc3)c3ccccc3)C2C1=O` (stereo not drawn), the z-score was -0.383.

Regarding `COc1ccc([Si](C)(C)[C@H]2[C@H](CC(=O)N3Cc4ccccc4C[C@H]3CO)O[C@@]3(C(=O)N(Cc4cccc(N5CCC5=O)c4)c4ccccc43)[C@@H]2C)cc1`, the z-score was -3.

Take `C=CCC(OC(C)=O)[C@@H]1[C@@H](N(Cc2ccc(-c3cccc(C(F)(F)F)c3)o2)C(=O)c2ccc(C)cc2)c2cc(OCCCO)ccc2N1C(=O)Cc1ccc2ccccc2c1` (stereo partly drawn): the z-score was 0.707.

As to `Oc1ccc2cc[n+](Cc3sc4ccccc4c3Cl)cc2c1`, the z-score was -1.86.

Take `COC(=O)C(CC#Cc1ccc2c(c1)[C@]1(C(=O)N2)[C@H](c2ccc(OCCO)cc2)N2[C@H](c3ccccc3)[C@H](c3ccccc3)OC(=O)[C@H]2[C@@H]1C(=O)N1CCc2cc(OC)c(OC)cc2C1)C(=O)OC`: the z-score was -0.578.

Take `COc1ccc(CCNC(=O)[C@@]2(Sc3ccc(C)cc3)CC(=O)N(C(C)C)[C@@H]2c2ccc(CO)cc2I)cc1`: the z-score is -2.32.

On to `CN(C)CCCC[C@@H]1NC(=O)[C@@H]2C[C@H](C(=O)NCCCCCCN)[C@H](c3cccc(OCCO)c3)N2C1=O`, for which the z-score was 0.294.

As for `C=CCN1C(=O)[C@]2(O[C@H](CCn3cc([C@H](O)c4ccccc4)nn3)[C@@H]([Si](C)(C)c3ccc(OC)cc3)[C@@H]2C)c2ccccc21`, the z-score was -4.3.

`COC(=O)C(CC#Cc1ccc2c(c1)[C@]1(C(=O)N2)[C@H](C(=O)Nc2nc3ccccc3s2)[C@H]2C(=O)O[C@H](c3ccccc3)[C@H](c3ccccc3)N2[C@@H]1c1ccc(O)cc1)C(=O)OC`: the z-score is -3.43.

In the case of `COc1cc2c(cc1O)C(c1cccs1)N(C)CC2` (stereo not drawn), the z-score was 0.586.

As for `C=CC[C@]1(C(=O)NCc2ccccc2)N=C(c2ccc(OCCCO)cc2)O[C@H]1c1ccccc1N=[N+]=[N-]`, the z-score is -1.41.

For the molecule `O=C(c1ccccc1)N1Cc2ccccc2C[C@@]2(COC(c3ccc(OCCCO)cc3)=N2)C1=O`, the z-score was 0.0855.

Turning to `C=C[C@H](C)[C@@H](OC(=O)Nc1ccc(OC)cc1)c1ccc(O)c2ccccc12`, the z-score is -4.12.

For the molecule `CCC(CC)C(O)C1C=CC2C(=O)NC(=O)C2N1Nc1ccc(Cl)cc1Cl` (stereo not drawn), the z-score was -0.82.

Regarding `COc1ccc(C#Cc2ccc3c(c2)[C@]2(C(=O)N3)[C@H](c3ccccc3OCCO)N3[C@H](c4ccccc4)[C@H](c4ccccc4)OC(=O)[C@H]3[C@@H]2C(=O)Nc2nc3ccccc3s2)cc1`, the z-score was -2.65.

As to `O=C(CS)NCCCCCCNC(=O)[C@@H]1C[C@@H]2C(=O)N[C@@H](Cc3ccccc3)C(=O)N2[C@@H]1c1cccc(OCCO)c1`, the z-score is 0.537.
